gsp ag – agonists of gsp mutant (McCune-Albright syndrome); gsp mutant cells, cAMP HTRF, 30 min; Potency, µM (highest dose often 76.9 µM), for inactives: at the highest dose activation (cAMP increase), hits mostly activators; 0.13% of 340,000 active; AID 624287; active = well fitted activation curve with a large enough effect; inconclusive = small, poorly fitted or top-dose-only effect, or another doubt; inactive = no such curve, though single readings can be large or run the other way; cell line not stated here;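 note: phosphodiesterase inhibitor Ro 20-1724 added with compounds to block cAMP breakdown; potency is the fitted concentration of half-maximal effect; nearly all actives have a fitted effect of over 60% in size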
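Cells stably selected in G418 were plated at 2000/well, grown 16-24 hr, then given compounds in DMSO with the PDE inhibitor […] (300 uM solution added) for 30 min at 37C; cAMP was read by HTRF.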
RXFP1 antagonist – blocks the human relaxin receptor RXFP1; Q9HBX9; HEK293-RXFP1, relaxin-stimulated cAMP HTRF, 30 min; active compounds read low; activity change, negative = inhibition, % at 57.5 µM; 0.59% of 350,000 active;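 active = activity change of -60% or lower, but not beyond a set lower limit; inconclusive = change between -60% and -40%, or beyond the set limit; inactive = change above -40%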; note: % is set by controls: 0 for no effect and ±100 for the full control effect
Target sequence (Q9HBX9 whole entry, looked up): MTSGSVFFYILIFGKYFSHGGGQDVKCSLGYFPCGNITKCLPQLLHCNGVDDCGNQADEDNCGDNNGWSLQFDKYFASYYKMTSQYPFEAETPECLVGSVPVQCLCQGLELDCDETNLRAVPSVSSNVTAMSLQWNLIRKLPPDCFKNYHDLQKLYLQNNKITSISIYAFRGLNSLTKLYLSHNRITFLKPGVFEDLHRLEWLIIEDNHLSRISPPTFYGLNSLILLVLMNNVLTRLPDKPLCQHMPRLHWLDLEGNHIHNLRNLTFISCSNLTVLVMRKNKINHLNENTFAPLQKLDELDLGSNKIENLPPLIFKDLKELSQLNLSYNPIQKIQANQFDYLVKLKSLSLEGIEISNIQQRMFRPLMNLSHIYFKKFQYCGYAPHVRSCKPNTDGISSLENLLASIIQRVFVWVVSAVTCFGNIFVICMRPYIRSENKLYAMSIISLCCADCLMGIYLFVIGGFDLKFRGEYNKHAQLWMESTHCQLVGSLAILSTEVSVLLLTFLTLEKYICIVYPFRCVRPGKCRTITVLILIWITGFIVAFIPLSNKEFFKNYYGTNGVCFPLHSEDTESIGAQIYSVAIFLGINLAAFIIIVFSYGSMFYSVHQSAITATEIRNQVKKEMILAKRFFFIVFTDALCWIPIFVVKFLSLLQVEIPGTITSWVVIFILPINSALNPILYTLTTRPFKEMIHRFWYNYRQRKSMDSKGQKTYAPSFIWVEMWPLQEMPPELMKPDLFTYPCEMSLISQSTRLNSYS
Giardia killer – kills Giardia lamblia; Giardia lamblia trophozoite viability; activity change, % at 7.66 µM, hits read low; 0.15% of 340,000 active; AID 540267; in the data active = activity change below about -80%; inconclusive = between about -30% and that limit;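 note: parasites exposed to compound for two days anaerobically before the ATP read; % is set by controls: 0 for no effect and ±100 for the full control effect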
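Giardia trophozoites, 100 cells per well, were exposed to compounds for 48 hrs at 37 deg C under anaerobic conditions; viability was then read as ATP content by bioluminescence after 15-30 min at room temperature.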
gsp antag – antagonists of gsp mutant (McCune-Albright syndrome); gsp-mutant cells, cAMP HTRF, 30 min; Potency, µM (top dose mostly 76.9 µM), for inactives: top-dose activity change, negative = inhibition, actives largely listed as inhibitors; 0.4% of 340,000 active; calls by dose curve; cell line not stated here;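 note: intracellular cAMP measured with PDE inhibitor Ro 20-1724 present during compound exposure; potency is the fitted concentration of half-maximal effect; % is set by controls: 0 for no effect and ±100 for the full control effect; nearly all actives have a fitted effect of over 65% in size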
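Measurement of cellular cAMP by homogeneous time-resolved fluorescence following a 30 min compound exposure at 37C. The PDE inhibitor […] was present throughout; the assay buffer was DPBS with 0.05% BSA and 0.005% Tween 20.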
RXFP1 ag – RXFP1 (human) receptor agonism | HEK293T-RXFP1 cAMP TR-FRET, 30 min; response scale: percent of porcine relaxin response, buffer zero | Q9HBX9 | 0.3% of 370,000 active | Potency, µM (top dose mostly 57.5 µM), inactives show top-dose activation, hits mostly activators; active = well fitted activation curve with a large enough effect; inconclusive = small, poorly fitted or top-dose-only effect; note: potency is the fitted concentration of half-maximal effect; % is set by controls: 0 for no effect and ±100 for the full control effect; nearly all actives have a fitted effect of over 60% in size
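HEK293T cells stably expressing RXFP1 were pretreated with the PDE4 inhibitor Ro 20174, exposed to compounds for 30 min at 37C, lysed, and cAMP was read by TR-FRET. Data normalized to buffer (basal) and 29 nM porcine relaxin (100%).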
FBPA coupling cs – inhibits coupling enzyme system, counter-screen for aldolase hits; 0.67% of 290,000 active; activity change, negative = inhibition, % at 58.2 µM, hits read low; coupling enzyme system counterscreen, AmpLite Red fluorescence; in the data active = activity change below about -30%; note: % is set by controls: 0 for no effect and ±100 for the full control effect
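First, compound is pin-transferred into glyceraldehyde-3-phosphate coupling-enzyme reagent at 57.5 uM final and held 10 min at RT. Next, substrate, coupling system and AmpLite Red are added. After 20 min RT, fluorescence (525/598 nm) is read.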
* hit, by the source's call; ? = inconclusive; . = no result shown; ! = not active in a repeat; [ ] = another dose, or the depositor's remark. Rows were chosen to be rich in hits. Some 1.6% of all compounds tested hit in one or more screens of this group.

SMILES | gsp ag | RXFP1 antagonist | Giardia killer | gsp antag | RXFP1 ag | FBPA coupling cs
O=C1C(N2CCOCC2)=C(n2nnc3ccccc32)C(=O)c2ccccc21 | 9% | 7 | -21 | -1% | 0% | -41*
O=C(CCCOc1ccc(Cl)cc1Cl)N/N=C/c1cccc([N+](=O)[O-])c1 | 17% | -11 | -19 | -17% | 0% | -39*
CCn1c(SCC(=O)Nc2ccc3c(c2)OCO3)nc2c1c(=O)n(C)c(=O)n2C | 7% | 2 | -6 | 5% | 2% | 6
COc1ccc2c(c1)c1c(c(=O)n(-c3cccc(C)c3)c(=O)n1CC(=O)NCCC1=CCCCC1)n2C | . | . | . | . | 29% | .
Cc1cc(C)cc(NC(=O)Nc2ccc3c(c2)N(C)C(=O)CS3)c1 | -12% | . | -1 | ? | -2% | -1
CN(CC(=O)NCCCN1CCOCC1)S(=O)(=O)c1ccc(F)cc1 | 23%[15.4 µM] | 12 | 7 | -7% | 3% | 0
O=C(NC1CC1)c1cccc(Nc2ccc(-c3ccc4c(c3)OCCO4)nn2)c1 | -18% | -19 | -15 | 32µM* | -3% | 3
COC(=O)C(C)(C)ONC(=O)Nc1ccccc1Br | -18% | . | -5 | 9% | 1% | 1
COc1ccc(-c2nc3sc(CCNC(=O)C(=O)Nc4ccccc4C#N)c(C)n3n2)cc1 | . | 11 | . | . | 4% | .
CCn1c(=N)c(C(=O)NCc2cccnc2)cc2c(=O)n3cc(C)ccc3nc21 | . | . | . | . | 9% | .
CC[C@H](C)[C@H](NC(=O)[C@H](CCC(=O)O)NC(=O)CNC(=O)[C@H](CCCCN)NC(=O)[C@H](CCC(=O)O)NC(=O)[C@H](CCSC)NC(=O)[C@H](CCSC)NC(=O)[C@H](CCSC)NC(=O)[C@H](CCC(=O)O)NC(=O)CNC(=O)[C@H](CO)NC(=O)[C@H](CO)NC(=O)[C@H](CO)NC(=O)[C@@H](N)CC(N)=O)C(=O)N[C@@H](CCCCN)C(=O)O | . | . | . | . | . | 0
CC(NC(=O)Nc1ccc(O)cc1)(C(F)(F)F)C(F)(F)F | -16% | -11 | 19 | 0% | 2% | -33*
CC1CCCCC1NC(=O)CCCN1C(=O)c2ccccc2C1=O (stereo not given) | 17%[15.4 µM] | -13 | 1 | 4% | . | .
NS(=O)(=O)c1ccc(CCNC(=O)C2CCC(Cn3c(=S)[nH]c4ccccc4c3=O)CC2)cc1 (stereo not given) | 8% | -69* | -14 | -11% | 5% | 0
CCCC[C@]12Cc3ccccc3[C@H](O1)C1=C(O2)C(=O)c2ccccc2C1=O | . | . | . | . | 0%[11.5 µM] | 0
COc1cc(O)cc2cc3c(c(O)c12)C(=O)CC(C)(O)O3 (stereo not given) | . | . | -14 | -3% | 2% | -43*
Cc1ccc(CNS(=O)(=O)c2ccc3[nH]c4c(c3c2)CCCC4)cc1 | . | -21 | . | . | 2% | .
O=S(=O)(Nc1cc2nc3ccccc3nc2n1Cc1ccccc1)c1ccc(Cl)cc1 | ? | -10 | 4 | -8% | 7% | -55*
CN(c1ccccc1)c1ccc(/C=C/[N+](=O)[O-])cc1 | 0%[15.4 µM] | -108* | 13 | 13% | 0% | -5
O=[N+]([O-])c1ccc(-c2cn3c(n2)CCC3)cc1 | 14µM* | 1 | 3 | 4% | ? | 2
CCOC(=O)C(C#N)=C1CCN(Cc2ccccc2)CC1 | -19% | 1 | 1 | -3% | -4% | 1
Cc1ccc(N2C(=O)CC(Nc3ccc(Cl)c(S(=O)(=O)N(C)C)c3)C2=O)c(C)c1 (stereo not given) | -28% | 0 | 6 | -20% | 0% | 0
O=C(N/N=C/c1ccco1)c1cccc(NC(=O)c2cccc(Cl)c2)c1 | -9%[15.4 µM] | -7 | -21 | -5% | 3% | -2
CCN(C(=O)CN1C(=O)S/C(=C\c2cccc(OC)c2)C1=O)C1CCS(=O)(=O)C1 (stereo not given) | 4% | -11 | 13 | -1% | 1% | .
COc1ccc(N=C2S/C(=C\c3ccc(OC(C)C(=O)O)c(OC)c3)C(=O)N2CCc2c[nH]c3ccccc23)cc1 (stereo not given) | -25% | 5 | -3 | 35µM* | 1% | -2
SMILES | gsp ag | RXFP1 antagonist | Giardia killer | gsp antag | RXFP1 ag | FBPA coupling cs
COc1ccc(S(=O)(=O)Cc2ccc(C(=O)NC3CCCCCC3)o2)cc1 | 10% | -102* | 15 | -9% | 2% | .
Cc1ccc(-c2[nH]nc3c2C(c2cccnc2)C(C#N)=C(N)O3)cc1 (stereo not given) | 14% | 8 | 1 | 12% | 1% | -42*
Cn1c(=O)c2[nH]c(N=NN3CCCCC3)nc2n(C)c1=O | ? | 3 | -7 | 7% | . | .
O=S(=O)(c1ccccc1)N1CCC(c2ccncc2)CC1 | . | -106* | . | . | -1% | .
COc1ccc(C(=O)N/N=C/c2ccc(N3CCOCC3)s2)cc1OC | 6% | -4 | -17 | ? | 2% | .
CCCCNC(=O)CSc1nc2cc3c(cc2c(=O)n1CCCC(=O)NCCc1ccc(OC)c(OC)c1)OCO3 | 2%[15.4 µM] | -76*! | 2 | -31% | 1% | 4
CCOc1ccc(CNC(=O)Cn2cc3c(n2)-c2c(oc(C(=O)N4CCOCC4)c2C)CC3)cc1 | . | 1 | . | . | 8% | .
CC(C)(C)C(=O)OCOC(=O)C1N2C(=O)CC2S(=O)(=O)C1(C)C (stereo not given) | . | -13 | . | . | . | .
CCOCCCNC(=O)c1ccc(Cn2c(=S)[nH]c3c([nH]c4ccc(OC)cc43)c2=O)cc1 | 12% | -36 | 30 | -1% | 2% | 1
COc1ccc(CN2CCN(c3ncnc4scc(-c5ccc(F)cc5)c34)CC2)cc1 | -12%[15.4 µM] | -61* | 1 | -46% | -1% | 10
CCC(=O)NC1=C(Cl)C(=O)C(NC(=O)CC)=C(Cl)C1=O | -48% | ? | -6 | ? | -1% | -90*
CC1CCN(c2ccc(-c3cccs3)nn2)CC1 | -32% | -6 | -94* | -13% | -1% | -1
Cc1nc(-c2ccccc2)c(-c2ccncc2)o1 | . | . | . | . | . | -1
Cc1ccc(S(=O)(=O)NCc2ccc3c(c2)cc(C)n3C)cc1 | 35% | -2 | 0 | 3% | 2% | -2
COc1cc2[nH]c(=S)nc(NCCc3ccc(C)cc3)c2cc1OC | 16% | -14 | 6 | -1% | ? | 1
CCc1nc2ccc(C(=O)NCCc3ccc(OC)cc3OC)cc2nc1CC | . | -71* | . | . | -1% | .
O=S(=O)(Nc1ccccn1)c1ccc(Cl)cc1 | 8% | 6 | -8 | 8% | -1% | 2
COc1cc(/C=N/NC(=O)c2ccncc2)ccc1OCC(=O)Nc1ccccc1 | -1% | -74* | -6 | -16% | -2% | -1
COc1ccc(NC(=O)C(C)n2nc(-c3ccc(C)c(C)c3)ccc2=O)cc1OC (stereo not given) | . | -17 | . | . | 4% | .
COc1ccccc1NC(=O)Nc1nc(CC(=O)NCc2ccc(F)cc2)cs1 | -2% | -76* | 10 | ? | -2% | .
CC(=O)N1CCn2c3c(c(=O)c4cc(C)ccc42)CCC31 (stereo not given) | -16%[15.4 µM] | -5 | 12 | -8% | -1% | -42*

Assay outcomes as filed in PubChem.
